The panel holds about 83,000 compounds, 20% with a hit somewhere; the sample as a whole holds those more often.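 A percent growth of 40 corresponds to 60% growth inhibition; 0 means no net growth; -100 means all cells died. Active threshold: below 10.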 Activity calls are given as the source filed them.
Experiments:
Assay in all cases: NCI-60 one-dose screen, 48 h (100 = growth as untreated, 0 = no growth, -100 = all killed)
Conditions in all cases: 10 µM unless noted
SK-MEL-2 melanoma = tested on: SK-MEL-2 melanoma
EKVX NSCLC = tested on: EKVX NSCLC
SN12C renal = tested on: SN12C renal
UO-31 renal = tested on: UO-31 renal
TK-10 renal = tested on: TK-10 renal
ACHN renal = tested on: ACHN renal
CAKI-1 renal = tested on: CAKI-1 renal
A498 renal = tested on: A498 renal
MOLT-4 leukemia = tested on: MOLT-4 leukemia
CCRF-CEM leukemia = tested on: CCRF-CEM leukemia

Measured: growth

COc1cccc(Nc2nccc(Nc3ccc4[nH]ncc4c3)n2)c1
active: SK-MEL-2 melanoma -37% | UO-31 renal -62.1% | TK-10 renal -77.7% | ACHN renal -3.17% | CAKI-1 renal -30.8% | MOLT-4 leukemia -32.4%
inactive: EKVX NSCLC 34% | SN12C renal 20.2% | A498 renal 12.7%

CC/C=C\CCC/C=C1/C(=O)C=C[C@@H]1C/C=C\CCCC(=O)O
active: MOLT-4 leukemia 6.84%
inactive: SK-MEL-2 melanoma 89.4% | EKVX NSCLC 103% | SN12C renal 48.4% | UO-31 renal 70.8% | TK-10 renal 114% | ACHN renal 42.9% | CAKI-1 renal 60.1% | A498 renal 103%

Nc1ccc2c(c1)c(N)nn2C(=O)Nc1ccc(Cc2ccccc2)cc1
inactive: SK-MEL-2 melanoma 73.7% | EKVX NSCLC 82.3% | SN12C renal 61.1% | UO-31 renal 39.3% | TK-10 renal 88.3% | ACHN renal 48.9% | CAKI-1 renal 38.9% | A498 renal 103% | CCRF-CEM leukemia 55.5% | MOLT-4 leukemia 27.8%

COc1ccc2c(c1)O/C(=C/c1ccc(OCC(=O)c3ccccc3)cc1)C2=O
inactive: SK-MEL-2 melanoma 108% | EKVX NSCLC 97% | SN12C renal 107% | TK-10 renal 115% | ACHN renal 99.5% | CAKI-1 renal 103% | A498 renal 170% | MOLT-4 leukemia 90.3%
active: UO-31 renal -29.2%

COc1ccc(NC(=O)CSc2nc(C)c(C(C)=O)n2-c2ccc([N+](=O)[O-])cc2)cc1
inactive: SK-MEL-2 melanoma 89.3% | EKVX NSCLC 88.1% | SN12C renal 94.7% | UO-31 renal 83.6% | TK-10 renal 96.9% | ACHN renal 95.6% | CAKI-1 renal 99.6% | A498 renal 58.1% | CCRF-CEM leukemia 111% | MOLT-4 leukemia 92.2%

CC1=C(SCCC(=O)OC(C[Se]C2=C(C)C(=O)c3ccccc3C2=O)C(=O)NCCCCCC(=O)OCc2ccccc2)C(=O)c2ccccc2C1=O (stereo not drawn)
inactive: SK-MEL-2 melanoma 23.3% | EKVX NSCLC 55.8% | SN12C renal 38.4% | UO-31 renal 25.3% | TK-10 renal 114% | ACHN renal 36.4% | CAKI-1 renal 90.8% | A498 renal 70.8% | MOLT-4 leukemia 10.9%

O=c1c2c3c(sc2nc(N/N=C/c2ccc(Br)cc2)n1Cc1ccccc1)CCCC3
inactive: SK-MEL-2 melanoma 102% | EKVX NSCLC 74.1% | SN12C renal 78.3% | UO-31 renal 62.3% | TK-10 renal 85.5% | ACHN renal 87.1% | CAKI-1 renal 62% | A498 renal 78.4% | MOLT-4 leukemia 40.8%

O=C(Nc1ccc(Nc2ccncc2)cc1)c1ccc(C(=O)Nc2ccc(Nc3ccncc3)cc2)cc1
inactive: SK-MEL-2 melanoma 53.7% | EKVX NSCLC 91.8% | SN12C renal 88.1% | UO-31 renal 89.4% | TK-10 renal 137% | ACHN renal 97.2% | CAKI-1 renal 81.6% | A498 renal 117% | MOLT-4 leukemia 71.5%

Cc1ccc(/C=C/c2c(C(=O)/C=C/c3ccc(Cl)cc3)c(C)nc3ccccc23)cc1
active: SK-MEL-2 melanoma 8.94% | SN12C renal -49.2% | UO-31 renal -74.7% | ACHN renal -64.6% | CAKI-1 renal -4.17% | A498 renal -16.1% | MOLT-4 leukemia 0.928%
inactive: EKVX NSCLC 17.6% | TK-10 renal 26.5%

Cc1ccc(-c2cc3c(cc2O)C2CCCCC2(N2CCOCC2)O3)cc1 (stereo not drawn)
inactive: SK-MEL-2 melanoma 101% | EKVX NSCLC 107% | SN12C renal 93.1% | UO-31 renal 84.5% | TK-10 renal 116% | ACHN renal 112% | CAKI-1 renal 96% | A498 renal 114% | MOLT-4 leukemia 84.1%

N=C(N)c1ccc(-c2ccc(-c3cncc4ccccc34)s2)s1
inactive: SK-MEL-2 melanoma 79.3% | A498 renal 70.2%
active: EKVX NSCLC -65.7% | SN12C renal -63% | UO-31 renal -76.6% | TK-10 renal -93.5% | ACHN renal -88.5% | CAKI-1 renal -91.4% | MOLT-4 leukemia -50.3%

O=C(COc1ccc(/C=C2\Oc3ccccc3C2=O)cc1)Nc1nc2c(s1)CCCC2
inactive: SK-MEL-2 melanoma 84% | EKVX NSCLC 26.4% | SN12C renal 46% | TK-10 renal 79.7% | ACHN renal 65.5% | A498 renal 110%
active: UO-31 renal -59.9% | CAKI-1 renal -98.4% | MOLT-4 leukemia -64.3%

Fc1c[c-]c(-c2ccccn2)c(F)c1.[CH3-].[Pt+2].c1ccc(P(C[PH+](c2ccccc2)c2ccccc2)c2ccccc2)cc1
active: SK-MEL-2 melanoma -39% | EKVX NSCLC -12% | SN12C renal -32.2% | UO-31 renal -98.2% | TK-10 renal -30.5% | ACHN renal -100% | CAKI-1 renal -73.8% | A498 renal -79.3% | MOLT-4 leukemia 0%

CCN(CC)CCN1CC(O)=C(c2nc(-c3ccc(Cl)cc3)cs2)C1=N
inactive: SK-MEL-2 melanoma 100% | EKVX NSCLC 82.8% | SN12C renal 64.5% | TK-10 renal 89.2% | ACHN renal 42.5% | CAKI-1 renal 43.2% | A498 renal 56.5%
active: UO-31 renal -24.7% | MOLT-4 leukemia 1.18%

— PubChem BioAssay (NCI)
